The text below walks through data of PMC4336329 (PLoS ONE, 2015).

The whole screen tested about 310,000 compounds, of which about 14,000 (4.5%) showed an effect of 50% or more. Effects have a minus sign here. The list comes from a sample in which strong results are over-represented; it also holds similar structures and randomly drawn compounds.
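Note: peak tail current of the secondary pulse compared with the same well before compound.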

For this experiment, the target named is human ether-à-go-go-related gene (hERG) potassium channel (human, UniProt Q12809). Put plainly: primary screen, population patch clamp on CHO cells stably expressing hERG; higher = less effect of the substance.
human ether-à-go-go-related gene (hERG) potassium channel, sequence (Q12809 whole entry, looked up): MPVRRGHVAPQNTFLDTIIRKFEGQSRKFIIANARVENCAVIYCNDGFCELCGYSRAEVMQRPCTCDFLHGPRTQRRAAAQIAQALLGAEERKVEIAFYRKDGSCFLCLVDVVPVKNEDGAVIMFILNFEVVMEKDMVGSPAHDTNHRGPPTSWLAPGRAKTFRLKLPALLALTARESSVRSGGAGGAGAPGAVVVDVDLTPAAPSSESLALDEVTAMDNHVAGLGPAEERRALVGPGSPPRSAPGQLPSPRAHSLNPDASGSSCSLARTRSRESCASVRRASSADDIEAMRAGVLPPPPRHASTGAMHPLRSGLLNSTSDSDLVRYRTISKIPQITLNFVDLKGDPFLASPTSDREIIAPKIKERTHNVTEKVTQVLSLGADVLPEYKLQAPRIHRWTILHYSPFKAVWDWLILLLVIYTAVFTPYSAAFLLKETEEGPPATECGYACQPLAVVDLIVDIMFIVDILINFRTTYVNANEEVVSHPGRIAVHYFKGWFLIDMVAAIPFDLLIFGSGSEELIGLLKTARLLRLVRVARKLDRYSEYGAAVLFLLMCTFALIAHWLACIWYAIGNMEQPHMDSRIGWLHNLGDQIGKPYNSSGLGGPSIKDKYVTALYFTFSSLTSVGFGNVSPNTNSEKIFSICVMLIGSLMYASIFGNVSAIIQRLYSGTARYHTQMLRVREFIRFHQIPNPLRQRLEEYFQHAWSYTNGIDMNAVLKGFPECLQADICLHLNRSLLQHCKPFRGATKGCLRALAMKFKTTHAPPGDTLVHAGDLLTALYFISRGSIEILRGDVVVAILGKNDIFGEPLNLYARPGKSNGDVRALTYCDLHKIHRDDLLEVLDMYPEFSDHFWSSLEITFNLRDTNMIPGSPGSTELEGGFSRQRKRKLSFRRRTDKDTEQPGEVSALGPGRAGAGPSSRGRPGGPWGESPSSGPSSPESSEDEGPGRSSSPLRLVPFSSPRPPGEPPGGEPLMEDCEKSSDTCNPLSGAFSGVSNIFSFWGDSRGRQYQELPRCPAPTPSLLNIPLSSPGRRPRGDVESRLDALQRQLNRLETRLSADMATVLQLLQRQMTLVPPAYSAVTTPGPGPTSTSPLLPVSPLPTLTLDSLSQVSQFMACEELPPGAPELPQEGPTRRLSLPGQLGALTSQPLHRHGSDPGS
In the case of `OC(COc1ccc(CNCc2cccnc2)cc1)CN1CCc2ccccc2C1` (stereo not drawn), the “hERG current change (%, negative = inhibition) at 10uM” value is -13.5%.
With `O=C1OC(/C=C/c2ccccc2)=NC/1=C\c1cccnc1` the figure was 19.4%; with `O=C1CN(C(=O)c2ccccc2Br)C(c2ccc(F)cc2)c2cc(F)ccc2N1` (stereo not drawn), -61.6%.
Consider `CCN1CCN(C(=O)c2cc3cc(Cl)ccc3[nH]2)CC1`, for which the “hERG current change (%, negative = inhibition) at 10uM” value is given as -59.8%.
Regarding `O=C(CC(C(=O)O)C1CCCO1)Nc1cccc(C(F)(F)F)c1` (stereo not drawn), the “hERG current change (%, negative = inhibition) at 10uM” value worked out at 5.84%.
In the case of `CCOC(=O)N1CCC(NC(=O)C2CCCN(c3nc4ccccc4o3)C2)CC1` (stereo not drawn), the “hERG current change (%, negative = inhibition) at 10uM” value is given as -28.4%.
Consider `CN(CC(=O)Nc1ccc(Cl)cc1)Cc1cc(=O)n2ccsc2n1`, for which the “hERG current change (%, negative = inhibition) at 10uM” value is on record as -33.3%.
As for `COc1cccc(NC(=O)N(CCCN2CCOCC2)C(C)c2cc3ccccc3o2)c1` (stereo not drawn), the “hERG current change (%, negative = inhibition) at 10uM” value is reported as -62.5%.
For `COc1ccc(N2CC(C(=O)N3CCN(c4ccccc4)CC3)CC2=O)cc1` (stereo not drawn) the value was -41.6%; for `CCCCc1nc(S(=O)(=O)c2ccc(Cl)cc2)c(N2CCOCC2)o1`, -69.6%; for `CCOC(=O)C1CCCCN1Cc1ccc(C(F)(F)F)cc1` (stereo not drawn), 7.75%.
For the compound `Cc1cc(C(F)(F)F)nn1CC(=O)Nc1ccc2c(c1)OCO2`, the “hERG current change (%, negative = inhibition) at 10uM” value is reported as -2.91%.
With `Br.FC(F)Oc1ccc(-c2csc(NNC3=NCCCCC3)n2)cc1` the figure was -47.5%.
With `Cc1ccc(-c2csc(NC(=O)C[n+]3cc(-c4ccccc4)n4c3CCC4)n2)cc1.[Cl-]` the figure was -57%; with `Clc1ccccc1CN1CCN(c2cccc3[nH]ccc23)CC1`, 3.09%.
On to `CCN(Cc1ccccc1)C(=O)CCS(=O)(=O)c1cc2c(cc1Cl)NC(=O)CO2`, for which the “hERG current change (%, negative = inhibition) at 10uM” value is -50.7%.
For `O=C1CC(c2ccco2)CC(O)=C1C=NCCN1CCN(C(=S)Nc2ccccc2)CC1` (stereo not drawn) the value was -54.1%; for `Cc1ccc(C2CC(c3ccccc3)n3ncnc3N2)cc1` (stereo not drawn), -1.18%.
For `O=C(O)CSc1nnc(-c2cccs2)n1-c1ccc(Cl)cc1` the value was -6.94%.
For `Nc1c2c(nc3ccn(-c4ccccc4)c(=O)c13)CCCCC2` the value was -58.8%.
Take `CN1CCN(c2ccc(S(C)(=O)=O)cc2[N+](=O)[O-])CC1`: the “hERG current change (%, negative = inhibition) at 10uM” value stood at -2.78%.
For the compound `CCN1CCN(c2cc(C)c3cc(NC(=S)NCCCOC)ccc3n2)CC1`, the “hERG current change (%, negative = inhibition) at 10uM” value is listed as 5.8%.
With `Cn1c(=O)c2c(nc(CN3CCN(c4ccccc4)CC3)n2CCc2ccccc2)n(C)c1=O`, the “hERG current change (%, negative = inhibition) at 10uM” value was -33.7%.
With `O=C(C1CCN(c2nnc(-n3cccc3)s2)CC1)N1CCN(Cc2ccc3c(c2)OCO3)CC1` the figure was -68.2%.
`CN(C)CC/C=C1\c2ccccc2Sc2cc(F)c(Cl)cc21.Cl`: the “hERG current change (%, negative = inhibition) at 10uM” value is listed as 7.2%.
With `CO/N=C/c1cccn1-c1nccc(OC)c1C#N` the figure was 19.1%; with `CC(C)Oc1ccc(CN2CCC(n3nccc3NC(=O)c3cccnc3)CC2)cc1`, -70.4%; with `CC(=O)Nc1ccc2c(c1)NC(=O)CC2`, 18.3%.
As to `Cc1ccc2c(c1)NC(=O)C(CC(=O)NCc1ccc(F)cc1)O2` (stereo not drawn), the “hERG current change (%, negative = inhibition) at 10uM” value was -9.72%.
For `COc1cc(OC)cc(C(=O)NC2CCN(Cc3nnnn3Cc3ccc(F)cc3)CC2)c1` the value was -3.98%; for `CC[n+]1c(/C=C2/C=C(C)CC(C)(C)C2)sc2ccc(OC)cc21.Cc1ccc(S(=O)(=O)[O-])cc1`, -68.7%.
With `Cc1csc(CNC(=O)c2ccc(OC3CCN(CCc4ccccc4)CC3)cc2)n1` the figure was -55.3%; with `Cc1sc2nc(CSCC(=O)Nc3c(F)cccc3F)[nH]c(=O)c2c1C`, 7.01%.
For `CC1(C)Cc2cccc(OCC(=O)N3CCN(S(=O)(=O)c4ccc(F)cc4)CC3)c2O1` the value was -21.6%; for `CCN(CC)S(=O)(=O)c1cccc(-c2nnc(SCCCC(=O)c3ccccc3)o2)c1`, -23.8%.
As to `CSc1ncccc1C(=O)OCC(=O)NC(C)(C)C`, the “hERG current change (%, negative = inhibition) at 10uM” value stood at 10.5%.
Consider `CC1CCN(S(=O)(=O)c2cccc(C(=O)N3CCN(c4ccc(F)cc4)CC3)c2)CC1`, for which the “hERG current change (%, negative = inhibition) at 10uM” value is given as -65.4%.
Take `Cc1ccccc1OCCNC(=O)CSc1ccc(C(F)(F)F)cc1[N+](=O)[O-]`: the “hERG current change (%, negative = inhibition) at 10uM” value is given as 10.6%.
With `CC(=O)N1CCCc2ccccc21` the figure was 15.5%; with `CCn1c(SCC(=O)NC(C)(C)C)nnc1-c1ccoc1C`, -18.5%; with `O=S(=O)(c1ccccc1)c1nc(-c2ccco2)oc1N1CCCCC1`, -37.1%.
With `O=C(Cn1nc(-c2ccc(Cl)cc2)ccc1=O)NCCCN1CCN(Cc2ccccc2)CC1` the figure was -64.2%; with `COc1ccccc1CCNC(=O)CNC(=O)Cc1cccc2ccccc12`, -1.6%; with `O=C(c1ccco1)N1CCN(Cc2cc(=O)c(OCc3ccc([N+](=O)[O-])cc3)co2)CC1`, -76.2%.
With `CCCCOc1cc(CC2CNC(=O)N2)ccc1OC` (stereo not drawn) the figure was -2.83%; with `CCn1cc(CN2CCC(n3nccc3NC(=O)c3cccc(F)c3)CC2)cn1`, -6.71%.
As to `COC(=O)c1sccc1NC(=O)Nc1cc(OC)ccc1OC`, the “hERG current change (%, negative = inhibition) at 10uM” value is on record as -57.4%.
For `Cc1ccc(C(=O)NC2CC(=O)N(c3ccc4c(c3)OCCO4)C2)cc1[N+](=O)[O-]` (stereo not drawn) the value was 14.6%; for `CN(Cc1nccn1C)C(=O)c1ccc(OC2CCN(CCc3ccccc3)CC2)cc1`, -38.3%; for `Cc1occc1-c1nnc(SCC(=O)NC2CCCC2)n1C`, 15.5%.
Turning to `COc1ccc(C(=O)N/C(=C\c2ccc3c(c2)OCO3)C(=O)NCCc2nc3ccccc3[nH]2)cc1`, the “hERG current change (%, negative = inhibition) at 10uM” value is reported as -39.4%.
With `COc1cc(/C=C(\C#N)c2nc3c(s2)CC(C)CC3)ccc1O` (stereo not drawn) the figure was 10.1%; with `CC(=O)Nc1ccc(NC(=O)C2CCN(c3c(Cc4ccccc4)c(C)nc4ncnn34)CC2)cc1`, 2.74%; with `O=C1CN(C(=O)c2ccc(Cl)c(S(=O)(=O)N3CCc4ccccc43)c2)c2ccccc2N1`, -21%.
With `O=C(CSc1n[nH]c(=O)[nH]c1=O)N/N=C/c1ccccc1`, the “hERG current change (%, negative = inhibition) at 10uM” value is on record as 8.14%.
With `Cc1ccccc1NC(NC(=O)OCCn1c([N+](=O)[O-])cnc1C)C(Cl)(Cl)Cl` (stereo not drawn) the figure was 2.42%; with `CC(CN1C(C)CCCC1C)OC(=O)c1ccc(Cl)cc1Cl` (stereo not drawn), -51.7%.
With `CC1=NN(Cc2cc(C(C)(C)C)c(O)c(C(C)(C)C)c2)C(=O)C1`, the “hERG current change (%, negative = inhibition) at 10uM” value is reported as 17.2%.
Regarding `C=CCN1C(=O)C(Cc2ccc(OC)cc2)S/C1=N\N=C\c1cccs1` (stereo not drawn), the “hERG current change (%, negative = inhibition) at 10uM” value turned out to be 13.1%.
For `O=S(=O)(Nc1ncccn1)c1ccc(NC(=S)N2CCN(Cc3ccc(F)cc3Cl)CC2)cc1` the value was 22%; for `Cc1c(C(=O)N2CCN(c3ccccn3)CC2)oc2ccccc12`, -28%; for `Nn1c(SCC(=O)Nc2ccc3c(c2)OCO3)nnc1C1CC1`, 7.91%.
For the compound `CSCCC(NC(=O)c1ccco1)C(=O)N1CC=C(c2ccccc2)CC1` (stereo not drawn), the “hERG current change (%, negative = inhibition) at 10uM” value is -48%.
With `Cl.Oc1ccc(CCNc2c3ccccc3nc3ccccc23)cc1O` the figure was -68.2%; with `CCc1ccc(NC(=O)CN2CCCN(S(=O)(=O)c3ccc(F)cc3)CC2)cc1`, -63.9%.
For `CC(=O)NCCc1nc2cc(NC(=O)COc3cccc(C)c3)ccc2n1C` the value was 6.53%; for `CN1C[C@H](CNC(=O)OCc2ccccc2)C[C@@H]2c3cccc4c3c(cn4C)C[C@H]21`, -61.9%.
For the compound `CCOC(=O)Nc1ccc2c(c1)N(C(=O)CCN1CCOCC1)c1ccccc1S2.Cl`, the “hERG current change (%, negative = inhibition) at 10uM” value is -7%.
For the compound `COc1ccc(NC(=O)NCCN2CCN(c3ccc(C)cc3)CC2)c(Cl)c1`, the “hERG current change (%, negative = inhibition) at 10uM” value amounted to -8.96%.
As to `COc1ccc(Cl)cc1NC(=S)NCCc1ccc(S(N)(=O)=O)cc1`, the “hERG current change (%, negative = inhibition) at 10uM” value is given as 5.52%.
For `CC1(C)CC(NC(=O)c2cc(Cl)ccc2Cl)CC(C)(C)N1` the value was -1.21%; for `COc1ccc(NC(=O)Cn2nnc3ccccc32)c([N+](=O)[O-])c1`, 9.14%; for `O=C(Nc1cc(Cl)ccc1Cl)c1noc2c1CCCC2`, 12.4%.
In the case of `Cc1nn(C)c(C)c1/C=N/NC(=O)c1csc2ccccc12`, the “hERG current change (%, negative = inhibition) at 10uM” value is -2.45%.
Turning to `Cl.OC(COc1ccc(Cl)cc1)CN1CCC(Cc2ccccc2)CC1` (stereo not drawn), the “hERG current change (%, negative = inhibition) at 10uM” value is reported as -81.4%.
In the case of `O=C(O)C(=O)O.c1ccc(CN2CCC(N3CCC(N4CCCCCC4)CC3)CC2)cc1`, the “hERG current change (%, negative = inhibition) at 10uM” value is recorded as 16.5%.
For `Cc1cc(C)n(-c2nc(C)nc3c2cnn3-c2ccccc2)n1`, the “hERG current change (%, negative = inhibition) at 10uM” value was 13%.
For `COC(=O)c1ccc(C(=O)N2CCCC(N3CCN(c4ccc(F)cc4)CC3)C2)nc1` (stereo not drawn) the value was -56.1%.
